HT1080NT lethal = kills 2HG-producing HT-1080-NT fibrosarcoma cells | HT-1080-NT fibrosarcoma viability, CellTiter-Glo ATP luminescence, 48 h | Potency, µM (highest dose often 46.1 µM), inactives show at the top dose activity, negative = less viability, hits mostly cytotoxic | 360,000 tested, 1.6% active | AID 686970;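 note: NT is the 2HG producing partner of a matched IDH1 knockdown line; potency is the fitted concentration of half-maximal effect; 0% = DMSO-treated cells and -100% = media-only wells without cells; nearly all actives have a fitted effect of over 55% in size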
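Compounds were tested in concentration-response format on HT-1080-NT cells for 48 hours at 37 degrees C. Cell viability came from CellTiter-Glo luminescence; curves were classified by r2, response magnitude and activity.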
IL-1B inflam inh = blocks inflammasome-driven IL-1 beta release | THP-1 LPS/ATP IL-1B secretion, AlphaLISA, 16 h; hits give low values | activity change, % at 57.5 µM | 360,000 tested, 4.7% active; in the data active = activity change below about -50%; inconclusive = mostly about -30% to -49%
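Secreted IL-1B measured by AlphaLISA bead assay after 16 h compound exposure of THP-1 cells; compounds (final up to 57.5 uM) added 1 h before LPS (250 ng/mL) and ATP (1.25 mM) stimulation; lower signal means less secretion.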
TDP1 cell noCPT = qHTS for Inhibitors of human tyrosyl-DNA phosphodiesterase 1 (TDP1): qHTS in cells in absence of CPT; DT40 Tdp1-/- hTDP1 cells, no CPT, ATP luminescence, 48 h; Potency, µM (doses to about 46.2 µM), inactives show at the top dose activity change, negative = growth inhibition, hits mostly inhibitors; 420,000 tested, 15% active; note: potency is the fitted concentration of half-maximal effect; nearly all actives have a fitted effect of over 55% in size
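Chicken DT40 Tdp1-/- cells complemented with human TDP1, screened without camptothecin (DMSO vehicle only), 400 cells/well. Compounds pin-transferred, cells incubated at 37 °C for at least 48 hr. Growth read as ATP-dependent luminescence (CellTiter-Glo, 30 min at RT).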
DT40 TDP1 CPT = DT40-hTDP1 cell growth loss with CPT. 420,000 tested, 12% active. chicken DT40 Tdp1-/-;hTDP1 cells + 20 nM CPT, ATP luminescence, 48 h. AID 686979. Potency, µM (highest dose often 46.2 µM), for inactives: at the top dose activity change, negative = growth inhibition, most hits filed as inhibitors; note: potency is the fitted concentration of half-maximal effect; nearly all actives have a fitted effect of over 55% in size
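Chicken DT40 Tdp1-/- cells complemented with human TDP1, 400 cells/well, exposed to compounds plus 20 nM camptothecin for at least 48 h at 37 C; viability read as ATP content by CellTiter-Glo luminescence.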
HT1080 IDH1KD tx = kills HT-1080 cells with IDH1 knockdown; 360,000 tested, 2% active; HT-1080 IDH1 knockdown viability, ATP luminescence, 48 h; AID 686971; Potency, µM (highest dose often 46.1 µM), for the others: at the top dose activity, negative = toxicity, usual class: cytotoxic;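 note: potency is the fitted concentration of half-maximal effect; 0% = DMSO wells and -100% = cell-free medium wells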
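CellTiter-Glo luminescence after 48 h compound exposure at 37 degrees C of IDH1-knockdown HT-1080 cells in 5% FBS RPMI. %Activity scaled between DMSO wells and cell-free media wells, with curves fitted and assigned curve classes.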
An asterisk follows results filed as active; i = inactive; ? = inconclusive; . = no result shown. In the library only some 19% were active in any assay of this set; here they are far more common. Unless noted, calls come from the whole dose curve; as a rule, active = well fitted curve in the direction sought with a large enough effect; inconclusive = small, poorly fitted or top-dose-only effect, or another doubt; inactive = no such curve, though single readings can be large; an effect the other way counts as inactive or inconclusive. Unless noted, % is set by controls: 0 for no effect and ±100 for the full control effect.

SMILES | HT1080NT lethal | IL-1B inflam inh | TDP1 cell noCPT | DT40 TDP1 CPT | HT1080 IDH1KD tx
Cc1ccc2cc(C#N)c(N3CCCN(S(=O)(=O)c4ccccc4)CC3)nc2c1 | 2.3% | 35.2 | 25.9µM* | ? | 25.4%
Cc1ccc(C(NC(=O)N2CCCCC2)=C(Cl)Cl)cc1F | -4.9% | -70.6* | -34.3% | 13µM* | 0.5%
CC(C)=CCN1CCN(Cc2ccc(Sc3nncn3C)o2)CC1CCO (stereo unspecified) | 3.1% | -4.0 | 4.2% | 6.5% | 13.9%
CC1(C)CC(NC2C3CC4CC(C3)CC2C4)CC(C)(C)N1 (stereo unspecified) | -10.4% | . | 14.6µM* | 18.4µM* | ?
CCN1C(=O)/C(=C/c2ccc(OC)c(OC)c2)N=C1SCC(=O)NCc1ccco1 | 15.9% | -13.7 | ? | 11.1% | 1.2%
CSc1ccc(C2c3c(oc4cc(C)cc(C)c4c3=O)C(=O)N2Cc2ccco2)cc1 (stereo unspecified) | . | . | -2.1% | -2.4% | .
COCCNC(=O)c1ccc(-c2nc(CS(=O)(=O)c3ccccc3)c(C)o2)cc1 | . | . | -23.6% | -12.9% | .
CCC1CCCCN1CC(=O)N1CCCc2c1c(=O)oc1ccc(OCc3ccccc3)cc21 (stereo unspecified) | . | . | 10.3µM* | 14.6µM* | .
O=C(COC(=O)c1ccccc1SCC(=O)N1CCCC1)NCc1ccc(F)cc1 | 1.5% | -11.3 | -24.2% | -2.6% | -2.2%
COC(=O)[C@@]12C[C@@H](CC(=O)N3CCN(C(=O)c4ccco4)CC3)C(=O)N(CCc3ccc(OC)c(OC)c3)C1=CCC(C)(C)C2 | 18.1% | -51.2* | ? | ? | 7.5%
O=C(c1ccncc1)c1ccc(NS(=O)(=O)c2ccc(Br)s2)cc1 | -2.3% | 26.1 | 18.4µM* | 16.4µM* | 0.0%
CC1(C)Cc2nc3sc4c(=O)n(CC(N)=O)cnc4c3cc2CO1 | 3.4% | 24.3 | -8.8% | -2.9% | 7.6%
COc1ccc(OC)c(S(=O)(=O)NC2CC(=O)N(c3ccc(C)c(C)c3)C2)c1 (stereo unspecified) | -4.8% | 3.1 | -23.5% | -25.4% | -10.9%
CC(C)NC(=O)C1(C)CN(S(C)(=O)=O)CC(=O)N1Cc1ccco1 (stereo unspecified) | 18.6% | 0.0 | 2.6% | 7.6% | 27.1%
COc1ccc(/C=C/C(=O)NC(=S)Nc2ccc(C(=O)O)cc2)cc1 | -0.1% | 0.0 | 3.2% | -11.9% | 4.3%
Cc1ccc(-c2csc(NC(=O)c3ccc(C)o3)n2)cc1 | 13.2% | -0.3 | -16.3% | -1.7% | 22.6%
O=C(c1cccc(Cl)c1)C1CCCN(C(=O)c2ccc3c(c2)OCO3)C1 (stereo unspecified) | 9.6% | 9.7 | ? | ? | -7.2%
COC(=O)c1cc2c(ccn2-c2ccc(F)cc2)n1Cc1ccc(OC)cc1 | -2.7% | -9.3 | -3.8% | 1.9% | 0.3%
CC1CCN(C2=NC(=O)/C(=C/c3ccccc3F)S2)CC1 | -4.3% | -99.2* | ? | -3.7% | -21.4%
CCc1ccc(NC(=O)CSc2nc3ccccc3c(=O)n2CCNC(C)=O)cc1 | . | . | -22.4% | -21.0% | .
CC(C)(C)C1N=C(c2ccc3ccccc3c2)OC1=O (stereo unspecified) | ? | 15.2 | -0.6% | 9.9% | 14.6%
COc1ccc(C(=O)Nc2ccc(N3CCCC3)cc2)cc1OC | -27.8% | -26.9 | ? | ? | ?
O=C(/C=C/c1ccc(S(=O)(=O)N2CCOCC2)cc1)NCc1ccccc1Cl | -5.0% | 0.0 | ? | ? | -11.6%
COc1ccc(-n2c(SC3CCOC3=O)nc3ccccc3c2=O)cc1Cl (stereo unspecified) | -3.0% | -12.8 | ? | 13µM* | 2.1%
CC(C)(C)c1ccc(C(=O)N2CC(=O)Nc3ccc(F)cc3C2c2ccc(F)cc2)cc1 (stereo unspecified) | . | . | 18.4µM* | 25.9µM* | .
SMILES | HT1080NT lethal | IL-1B inflam inh | TDP1 cell noCPT | DT40 TDP1 CPT | HT1080 IDH1KD tx
CCCN1CCc2c(sc(NC(=O)C3CCN(S(=O)(=O)c4cccs4)CC3)c2C(N)=O)C1 | -6.2% | -62.2* | ? | ? | -4.5%
COc1ccccc1CNC(=O)CSc1cc(=O)n(C)c2ccccc12 | 13.4% | -17.9 | ? | ? | 17.0%
CC(C)Cc1cc(C(=O)Nc2ccc3c(c2)OCO3)no1 | ? | -22.5 | -24.8% | -16.5% | 5.17µM*
Cc1cccc(/C=C/C(=O)c2cc(Br)ccc(=O)c2O)c1 | ? | ? | 3.26µM* | 3.26µM* | ?
O=C(NCCCN1CCN(c2ccccc2F)CC1)c1ccc2nc(CCc3ccccc3)oc2c1 | . | . | 14.6µM* | 20.6µM* | .
Cc1cccn2c(=O)c(C=O)c(Cl)nc12 | ? | -96.2* | 2.31µM* | 2.59µM* | ?
CC1Cc2cc(/C=C3/SC(N4CCC(C(N)=O)CC4)=NC3=O)ccc2O1 (stereo unspecified) | ? | . | 18.4µM* | 14.6µM* | ?
Cc1cc(OC(C)C(=O)NCc2ccccn2)c2c(C)c(C)c(=O)oc2c1 (stereo unspecified) | 22.8% | 55.5 | 0.5% | 3.3% | 2.8%
Cc1ccc(CNC(=O)c2ccc([N+](=O)[O-])o2)cc1 | ? | ? | ? | 16.4µM* | ?
Cc1c(NC(=O)COc2c(F)c(F)c(F)c(F)c2F)c(=O)n(-c2ccccc2)n1C | -2.3% | -8.5 | -11.3% | -7.1% | -3.8%
O=C(c1ccc(-c2cccc(C(F)(F)F)c2)o1)N1CCN(c2ccccc2)CC1 | 2.0% | -1.8 | -4.9% | -2.3% | 1.8%
Cc1ccc(NC(=O)CN(C)S(=O)(=O)c2ccc(Cl)s2)c(O)c1 | 15.3% | -12.2 | -28.5% | ? | -2.2%
COc1ccc(N2CCN(c3ccc4nnc(CCC(=O)Nc5ccc(C)cc5)n4n3)CC2)cc1 | -1.9% | 41.2 | 23.1µM* | ? | 0.0%
C=CCN1C(c2cccc(C(F)(F)F)c2)=CS/C1=C(/C#N)c1nnc(N2CCOCC2)n1-c1ccccc1 | 2.9% | -1.8 | 11.6µM* | 11.6µM* | -4.3%
COc1ccc2c(c1)c1nnc(SC)nc1n2Cc1ccccc1 | 5.0% | . | 11.2µM* | 10µM* | 10.3%
COc1ccc(N2CCN(C(=O)Cc3ncc(C(F)(F)F)cc3Cl)CC2)cc1 | -1.7% | 51.3 | ? | -24.7% | 0.5%
CCCc1nc2c3ccccc3ccn2c1Cc1cccc(F)c1 | ? | 0.0 | ? | ? | ?
Cn1c(N)c(C(=O)COC(=O)c2ncc(Cl)c(Cl)c2Cl)c(=O)n(C)c1=O | -7.7% | -15.4 | -0.3% | 14.8% | -10.7%
COc1cccc(C(=O)Nc2cc(NC(=O)c3ccco3)ccc2OC)c1 | 13.4% | -10.0 | ? | 18.4µM* | 14.6%
COc1cc(CNc2ccc(N3CCCC3)cc2)ccc1OCc1ccccc1F | -7.2% | -19.5 | 4.61µM* | 3.66µM* | -3.7%
